Source: PubChem BioAssay
Compounds with a hit are over-represented: about 14% of the library has one in this group of screens.
Giardia FBPA inh = qHTS Assay for Inhibitors of Fructose-1,6-bisphosphate Aldolase from Giardia Lamblia | purified Giardia FBPA | Potency, µM (series often up to 59.6 µM), actives largely listed as inhibitors | 290,000 tested, 0.71% active | AID 2451, 2010; also: nearly all actives have a fitted effect of over 55% in size
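Giardia FBPA (40 nM reagent) was preincubated 10 min at RT with compound (up to 57.5 uM final), then substrate plus GAPDH/TPI/NAD/arsenate coupling system with diaphorase/resazurin was added; resorufin fluorescence (525/598 nm) was read after 20 min.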
LmPK inh = qHTS Assay for Inhibitors of Leishmania Mexicana Pyruvate Kinase (LmPK); purified LmPK, Kinase-Glo ATP luminescence, 1 h; AID 1721, 2009; 290,000 tested, 0.37% active; Q27686; Potency, µM (highest dose often 57.5 µM), usual class: inhibitors
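In 50 mM imidazole pH 7.2 with 7 mM MgCl2, LmPK (0.1 nM) turned over PEP (0.5 mM) and ADP (0.1 mM) for 1 h at room temperature. Luciferase read-out of ATP.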
Shiga toxin inh = A qHTS for Small Molecule Inhibitors of Shiga Toxin; Vero cells, Shiga toxin protein synthesis inhibition reporter; inhibition, % at 38.7 µM; 290,000 tested, 9.2% active; AID 2315, 2010; in the data active = inhibition mostly above about 28%, no sharp cut-off; inactive = mostly below about 43%
Cycloheximide cs = Cycloheximide Counterscreen for Small Molecule Inhibitors of Shiga Toxin | cell reporter, cycloheximide protein synthesis inhibition counterscreen | max response, % | 300,000 tested, 12% active | AID 2314, 2010; in the data active = max response mostly above about 13%, no sharp cut-off; inactive = mostly below about 14%; also: read at 38.3 µM for the half of the compounds with a filed dose
NS1 function inh = qHTS Assay for Inhibitors of Influenza NS1 Protein Function; Potency, µM (highest dose often 46.1 µM); 270,000 tested, 0.4% active; AID 2326, 2010; calls by dose curve; also: actives are rising curves; nearly all actives have a fitted effect of over 50% in size
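OD600 was taken as the measure of yeast growth restored by compound in an NS1-expressing S. cerevisiae strain. Cells had been washed out of glucose medium and diluted 1:100 into galactose -URA medium, pH 6.0.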
Each line names hits and unclear results; the compound was inactive in the other large screens. Unless noted, calls follow the shape of the dose curve; as a rule, active = well fitted curve in the direction sought with a large enough effect; inconclusive = small, poorly fitted or top-dose-only effect, or another doubt; inactive = no such curve, though single readings can be large; an effect the other way counts as inactive or inconclusive.

COC1=C[C@@H](C)C2CC3OC(=O)C[C@H]4C(C)=C(OC)C(=O)C([C@@]2(C)C1=O)[C@@]34C (stereo not given in full)	none (no result: LmPK inh, Shiga toxin inh, Cycloheximide cs, NS1 function inh)
CCOc1ccc(NC(=O)CSc2nc3ccccc3nc2N2CC(C)OC(C)C2)cc1 (stereo not given)	none
COc1ccc(C2COc3c(ccc(O)c3OC)C2)c(OC)c1O (stereo not given)	none (no result: LmPK inh, Shiga toxin inh, Cycloheximide cs, NS1 function inh)
Cc1noc(C(=O)Nc2cccc(O)c2)c1Cl	Shiga toxin inh 76, Cycloheximide cs 43
CC(=O)c1ccccc1NC(=O)CCNC(=O)c1ccco1	Cycloheximide cs 18
COCC(C)(C)COS(N)(=O)=O	none
COc1cccc(NC(=O)COC(=O)CCCC2=NS(=O)(=O)c3ccccc3N2)c1	none (no result: Giardia FBPA inh)
O=C(Nc1ccc2c(c1)OCCO2)C1CCCN1C(=O)Nc1ccccc1 (stereo not given)	none
O=C(CN1CCOCC1)Nc1nc(-c2ccccc2Cl)cs1	none
CCCCOc1ccc(C2CC(=O)N(C)C2=O)cc1 (stereo not given)	Shiga toxin inh 32, Cycloheximide cs 20
COC(=O)c1c(-c2ccc(C)cc2)csc1NC(=O)C1CC=CCC1C(=O)O (stereo not given)	Shiga toxin inh active
